Several values for one entry are separate records, joined by “and”; a condition that tells them apart may be missing. Equal entries are not always repeated. The whole screen tested about 5,500 compounds, of which about 2,000 (36%) were called active. About 18% were inconclusive and are not listed. Rule as the data show it: active = normalized growth mostly below about 0.91 (no sharp cut-off); inconclusive = no clear call, values can overlap the other calls; inactive = mostly above about 0.92. This is one part of the list.
Test: chemical genetic growth profiling, strain panel (AID 1159580);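 also: tested at 20 µM; growth read once vehicle control cultures reached saturation at 30 °C; 1 = growth at the plate median or of vehicle wells; lower values mean less growth of the strain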
Conditions: S. cerevisiae deletion strains, growth OD

Measured: normalized growth

CCCCCCCCCCCCCCCC[n+]1ccccc1
active: locus YAL013W, strain DEP1, stronger effect = lower value 0.0574 | locus YAL021C, strain ccr4, stronger effect = lower value 0.0611 | locus YAL026C, strain drs2, stronger effect = lower value 0.0581 | locus YAL030W, strain snc1, stronger effect = lower value 0.0525 | locus YBL061C, strain skt5, stronger effect = lower value 0.0581 | locus YBR009C, strain hhf1, stronger effect = lower value 0.0558 | locus YBR021W, strain FUR4, stronger effect = lower value 0.0963 | locus YBR023C, strain chs3, stronger effect = lower value 0.0594 | locus YBR171W, strain sec66, stronger effect = lower value 0.0739 | locus YBR229C, strain ROT2, stronger effect = lower value 0.0303 | locus YBR231C, strain swc5, stronger effect = lower value 0.0577 | locus YBR279W, strain paf1, stronger effect = lower value 0.0555 | locus YCL011C, strain gbp2, stronger effect = lower value 0.053 | locus YCL016C, strain dcc1, stronger effect = lower value 0.0599 | locus YCL029C, strain bik1, stronger effect = lower value 0.058 | locus YCL061C, strain MRC1, stronger effect = lower value 0.0607 | locus YCL069W, strain vba3, stronger effect = lower value 0.0581 | locus YCR088W, strain abp1, stronger effect = lower value 0.0584 | locus YDL005C, strain med2, stronger effect = lower value 0.0695 | locus YDL035C, strain GPR1, stronger effect = lower value 0.0498 | locus YDL040C, strain nat1, stronger effect = lower value 0.0541 | locus YDL074C, strain BRE1, stronger effect = lower value 0.0827 | locus YDL101C, strain DUN1, stronger effect = lower value 0.0526 | locus YDL134C, strain PPH21, stronger effect = lower value 0.0538 | locus YDL185W, strain tfp1, stronger effect = lower value 0.0538 | locus YDL192W, strain arf1, stronger effect = lower value 0.0595 | locus YDR001C, strain nth1, stronger effect = lower value 0.0571 | locus YDR069C, strain doa4, stronger effect = lower value 0.0582 | locus YDR101C, strain arx1, stronger effect = lower value 0.0554 | locus YDR137W, strain rgp1, stronger effect = lower value 0.0947 | locus YDR150W, strain NUM1, stronger effect = lower value 0.0551 | locus YDR159W, strain sac3, stronger effect = lower value 0.0818 | locus YDR162C, strain NBP2, stronger effect = lower value 0.047 | locus YDR195W, strain ref2 0.109 | locus YDR297W, strain sur2, stronger effect = lower value 0.0517 | locus YDR318W, strain mcm21, stronger effect = lower value 0.0596 | locus YDR334W, strain swr1, stronger effect = lower value 0.061 | locus YDR335W, strain msn5, stronger effect = lower value 0.0563 | locus YDR388W, stronger effect = lower value 0.0552 | locus YDR392W, strain spt3, stronger effect = lower value 0.068 | locus YDR502C, strain sam2, stronger effect = lower value 0.0615 | locus YEL003W, strain gim4, stronger effect = lower value 0.0501 | locus YEL037C, strain rad23, stronger effect = lower value 0.0542 | locus YEL061C, strain CIN8 (second series), stronger effect = lower value 0.0582 | locus YEL061C, strain CIN8, stronger effect = lower value 0.0502 | locus YER015W, strain faa2, stronger effect = lower value 0.0581 | locus YER016W, strain bim1, stronger effect = lower value 0.0593 | locus YER110C, stronger effect = lower value 0.0712 | locus YER111C, strain swi4, stronger effect = lower value 0.0669 | locus YER155C, strain BEM2 (second series), stronger effect = lower value 0.0821 | locus YER155C, strain BEM2, stronger effect = lower value 0.0622 | locus YER167W, strain BCK2, stronger effect = lower value 0.0514 | locus YFR010W, strain ubp6, stronger effect = lower value 0.0662 | locus YGL078C, strain dbp3, stronger effect = lower value 0.0557 | locus YGL086W, strain mad1, stronger effect = lower value 0.0563 | locus YGL167C, strain pmr1, stronger effect = lower value 0.0673 | locus YGL173C, strain kem1, stronger effect = lower value 0.0629 | locus YGL227W, strain vid30, stronger effect = lower value 0.062 | locus YGL240W, strain doc1, stronger effect = lower value 0.0671 | locus YGL248W, strain PDE1, stronger effect = lower value 0.0451 | locus YGL253W, strain hxk2, stronger effect = lower value 0.0516 | locus YGR135W, strain pre9, stronger effect = lower value 0.0612 | locus YGR252W, strain gcn5, stronger effect = lower value 0.17 | locus YHR013C, strain ard1, stronger effect = lower value 0.0961 | locus YHR027C, strain rpn1, stronger effect = lower value 0.0594 | locus YHR030C, strain SLT2, stronger effect = lower value 0.0512 and 0.0945 | locus YHR079C, strain IRE1 (second series), stronger effect = lower value 0.0605 | locus YHR079C, strain IRE1, stronger effect = lower value 0.11 | locus YHR094C, strain hxt1, stronger effect = lower value 0.0564 | locus YHR129C, strain ARP1, stronger effect = lower value 0.0537 | locus YHR142W, strain chs7, stronger effect = lower value 0.0693 | locus YHR200W, strain rpn10, stronger effect = lower value 0.0581 | locus YIL066C, strain RNR3, stronger effect = lower value 0.0411 | locus YIL073C, strain SPO22, stronger effect = lower value 0.106 | locus YIL125W, strain kgd1, stronger effect = lower value 0.0545 | locus YIR030C, strain dcg1, stronger effect = lower value 0.0571 | locus YJL092W, strain hpr5, stronger effect = lower value 0.0574 | locus YJL095W, strain BCK1 (second series), stronger effect = lower value 0.0528 | locus YJL095W, strain BCK1, stronger effect = lower value 0.0624 and 0.0966 | locus YJL115W, strain asf1, stronger effect = lower value 0.0684 | locus YJL129C, strain trk1, stronger effect = lower value 0.0768 | locus YJL134W, strain LCB3, stronger effect = lower value 0.047 | locus YJL154C, strain vps35, stronger effect = lower value 0.057 | locus YJL164C, strain tpk1, stronger effect = lower value 0.0549 | locus YJL166W, strain qcr8, stronger effect = lower value 0.0563 | locus YJL168C, strain set2, stronger effect = lower value 0.0564 | locus YJL187C, strain SWE1 (second series), stronger effect = lower value 0.0398 | locus YJL187C, strain SWE1, stronger effect = lower value 0.0529 | locus YJR043C, strain POL32, stronger effect = lower value 0.0648 | locus YJR066W, strain TOR1, stronger effect = lower value -0.000212 | locus YKL009W, strain mrt4, stronger effect = lower value 0.0643 | locus YKL068W, stronger effect = lower value 0.0564 | locus YKL085W, strain MDH1 (second series), stronger effect = lower value 0.0485 | locus YKL085W, strain MDH1, stronger effect = lower value 0.0485 | locus YKL160W, strain elf1, stronger effect = lower value 0.058 | locus YKR001C, strain vps1, stronger effect = lower value 0.0609 | locus YKR026C, strain gcn3, stronger effect = lower value 0.058 | locus YKR091W, strain srl3, stronger effect = lower value 0.0563 | locus YLL001W, strain dnm1, stronger effect = lower value 0.0595 | locus YLL026W, stronger effect = lower value 0.0533 | locus YLL041C, strain sdh2, stronger effect = lower value 0.0527 | locus YLR027C, strain aat2, stronger effect = lower value 0.0516 | locus YLR039C, strain RIC1, stronger effect = lower value 0.101 | locus YLR058C, strain SHM2, stronger effect = lower value 0.0432 | locus YLR102C, strain apc9, stronger effect = lower value 0.058 | locus YLR113W, strain HOG1, stronger effect = lower value 0.126 | locus YLR221C, strain rsa3, stronger effect = lower value 0.0565 | locus YLR258W, strain gsy2, stronger effect = lower value 0.0549 | locus YLR262C, strain YPT6 (second series), stronger effect = lower value 0.0739 | locus YLR262C, strain YPT6, stronger effect = lower value 0.0999 | locus YLR268W, strain sec22, stronger effect = lower value 0.0648 | locus YLR320W, strain mms22, stronger effect = lower value 0.0701 | locus YLR330W, strain CHS5, stronger effect = lower value 0.0543 | locus YLR342W, strain FKS1 (second series), stronger effect = lower value 0.0596 | locus YLR342W, strain FKS1, stronger effect = lower value 0.0608 | locus YLR357W, strain rsc2, stronger effect = lower value 0.119 | locus YLR370C, strain arc18, stronger effect = lower value 0.0588 | locus YLR371W, strain rom2, stronger effect = lower value 0.0606 | locus YLR384C, strain iki3, stronger effect = lower value 0.0569 | locus YLR418C, strain cdc73, stronger effect = lower value 0.0923 | locus YML016C, strain PPZ1, stronger effect = lower value 0.0531 | locus YML032C, strain rad52, stronger effect = lower value 0.0676 | locus YML120C, strain ndi1, stronger effect = lower value 0.0532 | locus YML124C, strain tub3, stronger effect = lower value 0.0589 | locus YMR058W, strain fet3, stronger effect = lower value 0.0569 | locus YMR078C, strain ctf18, stronger effect = lower value 0.0681 | locus YMR125W, strain sto1, stronger effect = lower value 0.0655 | locus YMR129W, stronger effect = lower value 0.0538 | locus YMR205C, strain PFK2, stronger effect = lower value 0.0777 | locus YMR223W, strain ubp8, stronger effect = lower value 0.061 | locus YMR231W, strain pep5, stronger effect = lower value 0.0645 | locus YMR307W, strain GAS1, stronger effect = lower value 0.134 | locus YNL067W, strain RPL9B, stronger effect = lower value 0.0493 | locus YNL071W, strain lat1, stronger effect = lower value 0.0582 | locus YNL153C, strain GIM3, stronger effect = lower value 0.0537 | locus YNL183C, strain NPR1, stronger effect = lower value -0.00168 | locus YNL209W, strain ssb2, stronger effect = lower value 0.0552 | locus YNL233W, strain BNI4, stronger effect = lower value 0.0562 | locus YNL248C, strain rpa49, stronger effect = lower value 0.0711 | locus YNL250W, strain rad50, stronger effect = lower value 0.0768 | locus YNL271C, strain bni1, stronger effect = lower value 0.0589 | locus YNL298W, strain CLA4, stronger effect = lower value 0.0577 | locus YNL307C, strain MCK1, stronger effect = lower value 0.0655 | locus YNL322C, strain KRE1 (second series), stronger effect = lower value 0.06 | locus YNL322C, strain KRE1, stronger effect = lower value 0.048 | locus YNR049C, strain mso1, stronger effect = lower value 0.0552 | locus YNR052C, strain pop2, stronger effect = lower value 0.0583 | locus YOL147C, strain pex11, stronger effect = lower value 0.0569 | locus YOR001W, strain rrp6, stronger effect = lower value 0.0649 | locus YOR061W, strain CKA2, stronger effect = lower value 0.0309 | locus YOR069W, strain VPS5, stronger effect = lower value 0.0516 | locus YOR070C, strain gyp1, stronger effect = lower value 0.0562 | locus YOR080W, strain dia2, stronger effect = lower value 0.0607 | locus YOR083W, strain WHI5, stronger effect = lower value 0.0593 | locus YOR106W, strain vam3, stronger effect = lower value 0.0617 | locus YOR136W, strain idh2, stronger effect = lower value 0.0704 | locus YOR144C, strain elg1, stronger effect = lower value 0.0544 | locus YOR184W, strain ser1, stronger effect = lower value 0.0674 | locus YOR231W, strain MKK1, stronger effect = lower value 0.0972 | locus YOR265W, strain rbl2, stronger effect = lower value 0.0533 | locus YOR270C, strain vph1, stronger effect = lower value 0.0863 | locus YOR290C, strain snf2, stronger effect = lower value 0.0573 | locus YOR316C, strain cot1, stronger effect = lower value 0.0567 | locus YPL051W, strain arl3, stronger effect = lower value 0.06 | locus YPL055C, strain LGE1, stronger effect = lower value 0.0709 | locus YPL078C, strain atp4, stronger effect = lower value 0.0604 | locus YPL106C, strain sse1, stronger effect = lower value 0.0881 | locus YPL240C, strain hsp82, stronger effect = lower value 0.0535 | locus YPL241C, strain CIN2, stronger effect = lower value 0.0502 | locus YPL256C, strain CLN2, stronger effect = lower value 0.113 | locus YPR119W, strain clb2, stronger effect = lower value 0.0599 | locus YPR141C, strain kar3, stronger effect = lower value 0.0617 | locus YPR163C, strain tif3, stronger effect = lower value 0.0683 | locus YPR167C, strain met16, stronger effect = lower value 0.06 | strain wtn01, stronger effect = lower value 0.061

Source: PubChem BioAssay AID1159580 (chemical genetic matrix, 2015)
